Values joined by “and” are separate entries in the source; they are usually repeats but may differ in a detail not shown here. Equal values may be shown once. Results filed as inconclusive are left out. Where a call stands in place of a potency, no number is given. Unmarked numbers belong to inactive results. Active and inactive are the calls of the source. The call rests on the fitted dose curve; in most records, active means well fitted inhibition curve with a large enough effect; inconclusive means small, poorly fitted or top-dose-only effect; inactive means flat fitted curve, though single readings scatter.
These compounds were tested against Phospholipid hydroperoxide glutathione peroxidase GPX4 (Homo sapiens) (UniProt P36969) (assay: Primary qHTS Assay for Inhibitors of Recombinant Selenoprotein Glutathione Peroxidase 4 (GPX4) (AID 1845192; further: nearly all actives have a fitted effect of over 65% in size)). Settings: recombinant GPX4, GR-coupled NADPH fluorescence, 15 min; series mostly up to 50 µM.
Phospholipid hydroperoxide glutathione peroxidase GPX4 (Homo sapiens), sequence (P36969 whole entry, looked up): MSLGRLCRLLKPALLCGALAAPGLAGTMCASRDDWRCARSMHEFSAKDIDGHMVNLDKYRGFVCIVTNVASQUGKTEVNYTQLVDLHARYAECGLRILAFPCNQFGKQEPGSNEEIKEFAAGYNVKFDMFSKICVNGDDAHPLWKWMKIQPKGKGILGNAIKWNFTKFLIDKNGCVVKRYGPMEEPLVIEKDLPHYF
Text: Assay Provider: Elias S.J. Arner MD PhD.
Department of Medical Biochemistry and Biophysics
Karolinska Institutet, Solna, Stockholm, Sweden
Selenoprotein glutathione peroxidases (GPX), like the ubiquitously expressed GPX1 and the ferroptosis modulator GPX4, enact their antioxidant activities by reducing hydroperoxides using glutathione. […] GPX1 and GPX4 inhibitors have thus shown promise as anti-cancer agents. Existing inhibitors are often promiscuous, or modulate GPX activity only indirectly, so novel direct inhibitors identified through screening against GPX1 and GPX4 could be valuable. Here, we developed optimized glutathione reductase (GR)-coupled GPX assays for the biochemical high-throughput screen (HTS) of almost 12,000 compounds with known mechanisms of action. Initial hits were triaged using a GR counter-screen, assessed for isoform specificity using a separate GPX2 assay, and were assessed for general selenocysteine-targeting activity using a thioredoxin reductase (TXNRD1) assay. With this suite of assays, we identified novel GPX1/GPX2- and GPX4-specific inhibitors and can here present a validated pipeline for future discovery research for selenoprotein-targeting agents.
SEQUENCE No. (e.g., 1, 2, 3, etc.); […] (e.g., Cells, Incubation, Reagent, etc.); VALUE; DESCRIPTION.
1; Reagent 1; 3 uL; 333.33 nM GPx4 enzyme or no enzyme control in 1536-well, black, solid Greiner assay plate.
2; Compound; 25 nL; Kalypsis pin tool (Wako USA) equipped with a 1536-well pin head.
3; Incubation; 30 min; room temperature.
4; Reagent 2; 1 uL; 500 nM GR, 5 mM GSH, 2.5 mM NADPH solution
5; Reagent 3; 1 uL; 2.5 mM CHP in 50% EtOH.
6; Detection; Fluorescence; ViewLux microplate reader, excitation 340 nm and emission 450 nm.
7; Incubation; 15 min; room temperature.
8; Detection; Fluorescence; ViewLux microplate reader, excitation 340 nm and emission 450 nm.
NOTES (numbers refer to Sequence numbers above)
1. 3 µL of 333.33 nM GPX4 and 0.016% BSA in assay buffer (50 mM Tris-HCl, 2 mM EDTA (pH 7.5), 150 mM NaCl) was added to columns 3-48 of 1536-well plates using a BioRAPTR Flying Reagent Dispenser (Let's Go Robotics (LGR), Carlsbad, CA). A no-enzyme control (0.01% BSA in TES assay buffer) was added to columns 1-2.
2. 25 nL, library and DMSO controls were added to each well with a pin tool (Kalypsys).
3. The assay plates were incubated for 30 minutes at room temperature.
4. 1 µL of master mix (500 nM glutathione reductase (GR), 5 mM reduced glutathione (GSH), 2.5 mM NADPH in assay buffer) was added.
5. 1 µL of cumene hydroperoxide (CHP) ([2.5 mM] in 50% EtOH) was then added within 5 minutes to initiate the reaction. Final concentrations were: 200 nM GPX4, 1 mM GSH, 0.5 mM CHP, 0.5 mM NADPH, 100 nM GR, 0.01% BSA.
6. Initial fluorescence readout (t=0) at 340/450 nm was measured using a ViewLux multimodal detector (PerkinElmer, Waltham, MA).
8. Endpoint fluorescence readout (t=15) at 340/450 nm was measured 15 min after room temperature incubation.
Potency means the concentration at half of the fitted maximal effect.

Structure (SMILES)	Potency	activity change, negative = inhibition	outcome
N#Cc1c[nH]c2c(C(=O)N3CCN(CCc4ccc(F)cc4)CC3)cccc12	inactive		
CC1CCN(c2cc(NC(=O)c3ccccc3)ncn2)CC1	inactive		
CNc1ncc2cc(-c3cc(NC(=O)NCCC(C)(C)C)c(F)cc3C)c(C)nc2n1	inactive		
COCCOCCOc1ccc(C2=N[C@@](C)(C(=O)O)CS2)c(O)c1	inactive		
C#C[C@]1(OC(C)=O)CC[C@H]2[C@@H]3CCC4=CC(=O)CC[C@@H]4[C@H]3CC[C@@]21C	inactive		
O=C(Nc1ncc(SCCN2CCCC2)s1)C1(c2ccc(S(=O)(=O)C3CC3)cc2)CC1C1CCCCC1 (stereo not given)	inactive		
CN1CCN(C(=O)c2ccc(Nc3nccc(-c4cccs4)n3)cc2Cl)CC1	inactive		
Cc1cc(C)c(-c2csc(NC(=O)c3ccccc3)n2)c(C)c1	inactive		
NC(=O)c1nc(F)c[nH]c1=O	9.04 µM (active) and 22.4 µM (active)		
N#C/C(=C(/N)Sc1ccc(N)cc1)c1ccccc1C(F)(F)F	inactive		
CC1OC2OC3C(OCC(O)C3O)OC(=O)C34CCC(C)(C)CC3C3=CCC5C6(C)CC(O)C(OC7OC(CO)C(O)C(O)C7OC7OCC(OC(=O)CC(C)(O)CC(=O)OC1C(OC1OCC(O)C(O)C1O)C2O)C(O)C7O)C(C)(CO)C6CCC5(C)C3(C)CC4O (stereo not given)	inactive		
Cc1c(C(=O)NCCCO)cnn1-c1nc(-c2cccc(C(F)(F)F)c2)cs1	inactive		
C[C@H](Cc1ccccc1)Nc1ncnc2c1ncn2[C@@H]1O[C@H](CO)[C@@H](O)[C@H]1O	inactive		
C=C(C)[C@@H]1CC[C@]2(C(=O)O)CC[C@]3(C)C(CCC4[C@@]5(C)C[C@@H](O)[C@H](O)C(C)(C)C5CC[C@]43C)C12 (stereo not given in full)	inactive		
CN1C2CCCC1CC(NC(=O)c1nn(C)c3ccccc13)C2 (stereo not given)	inactive		
COc1ccc(NC(=O)N2CCc3c2ccc2ccccc32)cc1N1CCN(C)CC1	inactive		
COc1cc(O)ccc1OCCNCC(O)COc1cccc2[nH]c3ccccc3c12 (stereo not given)	inactive		
O=C(O)c1ccc(O)c2ncc(N3CCCN(CCc4cccc5ccccc45)CC3)cc12	inactive		
N#Cc1ccc(-c2c(-c3ncn[nH]3)sc(N3CCOCC3)c2C#N)c(F)c1	inactive		
CC1(C)SC2C(NC(=O)[C@H](C(=O)O)c3ccsc3)C(=O)N2C1C(=O)O (stereo not given in full)	inactive		

Structure (SMILES)	Potency	activity change, negative = inhibition	outcome
Nc1ncnc2c1ncn2[C@@H]1O[C@H](CO)C[C@H]1O	inactive		
CC[C@H](C)[C@H]1O[C@]2(CC[C@@H]1C)C[C@@H]1C[C@@H](C/C=C(\C)[C@@H](O[C@H]3C[C@H](OC)[C@@H](O[C@H]4C[C@H](OC)[C@@H](O)[C@H](C)O4)[C@H](C)O3)[C@@H](C)/C=C/C=C3\CO[C@@H]4[C@H](O)C(C)=C[C@@H](C(=O)O1)[C@]34O)O2	inactive		
CC(=O)Nc1ccc(C(=O)Nc2ccccc2N)cc1	inactive		
CN1CCN(Cc2ccc(Nc3ncc(Cl)c(Nc4ccccc4S(=O)(=O)N(C)C)n3)cc2)CC1		-3.36% [at 9.73 µM]	
CC1(C)SC2C(NC(=O)[C@H](NC(=O)N3CCNC3=O)c3ccccc3)C(=O)N2C1C(=O)O (stereo not given in full)	inactive		
CCCCc1nc(Cl)c(CO)n1Cc1ccc(-c2ccccc2-c2nnn[nH]2)cc1	inactive		
N[C@@H](C(=O)N[C@@H]1C(=O)N2C(C(=O)O)=C(CSc3cn[nH]n3)CS[C@H]12)c1ccc(O)cc1	inactive		
CC(=O)N1c2ccc(-c3ccc(C(=O)O)cc3)cc2C(Nc2ccc(Cl)cc2)CC1C (stereo not given)	inactive		
CNc1ccc([N+](=O)[O-])cc1-n1cnc(-c2ccc(C(F)(F)F)cc2)c1	inactive		
N#CCC(C1CCCC1)n1cc(-c2ncnc3[nH]ccc23)cn1 (stereo not given)	18 µM (active)		
CC1(CO)CCCC2(C)C1C(OC(=O)c1ccccc1)C=C1C(=O)OCC12O (stereo not given)	inactive		
COc1ccc2c(c1)CN(C(=O)CCN1CCC(Cc3ccccc3)CC1)CCS2	inactive		
COc1cc2ncnc(Oc3cccc(NC(=O)Nc4cc(C(C)(C)C(F)(F)F)on4)c3)c2cc1OC	inactive		
O=C(c1ccc(F)c(F)c1Nc1ccc(I)cc1F)N1CC(O)([C@@H]2CCCCN2)C1	inactive		
Nc1nc(NCC2CCC(CNS(=O)(=O)c3cccc4ccccc34)CC2)nc2ccccc12 (stereo not given)	inactive		
CCC[C@@H](NC(=O)N1C(=O)C(CC)(CC)[C@@H]1Oc1ccc(C(=O)N2CCN(C)CC2)cc1)c1ccc2c(c1)OCO2	inactive		
Fc1ccccc1CNCc1ccc(-c2ccnc3[nH]ccc23)cc1	16.1 µM (active)		
COc1ccc(CNC(=O)Nc2ncc([N+](=O)[O-])s2)cc1	inactive		
CN(C)/C(N)=N/C(=N)N			inactive [setting not given]
CO[C@@H]1[C@@H](O[C@H]2O[C@@H](C)[C@H](O[C@@H]3C[C@](C)(O)[C@H](O)[C@@H](C)O3)[C@@H](N(C)C)[C@@H]2O)[C@@H](CC=O)C[C@@H](C)[C@@H](O[C@H]2CC[C@H](N(C)C)[C@H](C)O2)/C=C/C=C/C[C@@H](C)OC(=O)C[C@H]1O	inactive		

Reference: PubChem BioAssay (NCATS)
